Source: PubChem (Broad Institute)
aSyn UTR act – Activators working through SNCA 5'UTR binding (MLPCN); alpha-synuclein 5'UTR reporter, activators screen; activity score, % (tested at 7.5 µM), hits read low; hit rate 7.1% among 300,000; AID 1814; in the data active = activity score below about -60%
The depositor's hits bear a star. These entries were drawn from the full list.

SMILES	aSyn UTR act
c1ccc(Nc2nc(-c3ccccn3)cs2)cc1	-145*
Cc1cccc(-c2noc(-c3ccccc3C(=O)NCc3ccco3)n2)c1	-62*
Nc1cc(C(F)(F)F)ccc1C(=O)O	-62*
COc1ccccc1C(=O)NC(=S)Nc1ccc(N2CCCC2)cc1	-83*
CC(C)(C)N1C(=O)c2ccc(C(=O)Nc3ccc(O)cc3)cc2C1=O	-87*
Cc1[nH]n(C(N)=S)c(=O)c1N=Nc1cccc(C(F)(F)F)c1	-165*
CCOc1ccc(N2C(=O)c3ccccc3C2O)cc1 (stereo not drawn)	-96*
Cc1ccc(NC(=O)CSc2ncccc2C(=O)Oc2cccc([N+](=O)[O-])c2)cc1Cl	-157*
COc1cccc(NC(=O)c2ccc3snnc3c2)c1	-105*
COc1ccc(C(=O)Nc2cc(OC)c(Cl)cc2OC)cc1	-120*
COCC(=O)Nc1nnc(-c2cccs2)s1	-70*
O=C(N/N=C(\c1ccccc1)c1cccnc1)c1cccc(F)c1	80
COc1cc(/C=C2\CCC/C(=C\c3ccc(O)c(OC)c3)C2=O)ccc1O	-394*
COc1ccc2nc(SCc3cccc(C)c3)nc(C)c2c1	-106*
CCN(CC)S(=O)(=O)c1ccc(Cl)c(C(=O)Oc2cccc(-c3cnc4ccccc4n3)c2)c1	-90*
CC(C)=CC(=O)OCc1cc([N+](=O)[O-])cc2c1OCOC2	-110*
Cc1sc2c(c1C)CN(Cc1ccncc1)CN2C(=O)c1ccco1	-93*
COc1ccc(NC(=O)c2ccc3snnc3c2)cc1	-107*
CCCCN(C)S(=O)(=O)c1ccc(C(=O)N(CCN(C)C)c2nc3ccc(C)cc3s2)cc1	-74*
CC(=O)N1CCc2cc(S(=O)(=O)NCCC(=O)Nc3ccc4c(c3)OCCO4)ccc21	-176*
O=C(c1ccco1)N1CCN(c2ncnc3c(-c4ccccc4)nsc23)CC1	-106*
O=C(NC(CSCc1ccccc1)C(=O)N/N=C/c1ccc(O)cc1O)c1ccc([N+](=O)[O-])cc1 (stereo not drawn)	84
Nc1ccc2nc3c(c(Cl)c2c1)CCCC3	-88*
COc1ccc([N+](=O)[O-])cc1N/C(=N/S(=O)(=O)c1ccccc1)c1ccccc1	-70*
CCc1c(-c2ccccc2)nc2sc3c(c2c1N)CCCC3	-113*
SMILES	aSyn UTR act
Cc1ccc(-n2ncc3c(N4CCN(c5ccccc5)CC4)ncnc32)c(C)c1	-62*
O=C(OCc1nc2ccccc2s1)c1ccc(Br)s1	-72*
C=CCn1c(O)c(N=NC(=S)Nc2ccccc2C)c2cc(S(=O)(=O)N3CCOCC3)ccc21	80
Cc1ccc(NC(=O)c2cc3cccc([N+](=O)[O-])c3[nH]2)cc1	-110*
Cc1ccccc1-c1nc2ccccc2[nH]1	-134*
O=c1c2ccccc2cnn1CCOc1ccccc1	72
O=C(CSc1nnc2ccccn12)N1CCc2ccccc21	-98*
O=C(NNc1ncnc2c1cnn2-c1cccc(Cl)c1)c1ccco1	-158*
O=C(CN1CCN(CCN2C(=O)c3cccc4cccc(c34)C2=O)CC1)c1ccc(F)cc1	-65*
O=c1[nH]c2ccccc2nc1/C=C/c1ccc(F)cc1	-139*
C=CCn1c(=S)[nH]c2nc3c(cc2c1=O)CCCC3	-92*
CS(=O)(=O)n1nc(-c2ccc(Cl)cc2)nc1SCc1ccccc1	-112*
COc1ccc2nc(NC(=S)NC(=O)c3ccco3)sc2c1	-133*
COc1cccc(NC(=O)/C=C/c2ccc([N+](=O)[O-])cc2)c1	-84*
CNC(=O)C1CCN(S(=O)(=O)c2c(C)noc2/C=C/c2ccccc2F)CC1	-69*
Cc1sc2ncnc(N/N=C/c3ccc(O)cc3)c2c1C	-64*
c1ccc(C2=NNC(c3ccccn3)=NN2)nc1	-118*
O=C(Nc1cnc2ccccn2c1=O)c1ccc(Cl)cc1	-139*
CC(CC(=O)c1cccs1)CC(=O)c1cccs1	-144*
O=C1C2C3CCC(C3)C2C(=O)N1c1ccc(OS(=O)(=O)c2ccccc2)cc1 (stereo not drawn)	-178*
Cc1c(NS(C)(=O)=O)cccc1-c1nc2cccnc2s1	-64*
CC(=O)c1ccc(N/C=C/C(=O)c2ccc(Br)cc2)cc1	-226*
Cc1cnc(NC(=O)CSc2nnc(-c3ccccc3)o2)s1	-139*
COc1ccccc1N1CCN(/N=C/c2cccc(O)c2)CC1	-111*
Cc1ccccc1Nc1ncnc2c1cnn2-c1ccccc1	-112*
SMILES	aSyn UTR act
Cc1cccc(NC(=O)c2ccc(C(=O)c3ccccc3)cc2)n1	-102*
Cc1ccc(/C=C/C(=O)c2ccc(C)cc2)cc1	-150*
O=C(CCN1C(=O)/C(=C/c2ccccc2Cl)SC1=S)NC1C=CS(=O)(=O)C1 (stereo not drawn)	-71*
CCOC(=O)c1ccc(NC(=S)Nc2ccccn2)cc1	-137*
O=C(Nc1cc(Cl)ccc1Cl)c1noc2c1CCCC2	-67*
CCOc1cccc2sc(NC(=O)c3ccc(Br)s3)nc12	-81*
COc1ccc(C)cc1NS(=O)(=O)c1ccc(NC(=O)CN(c2cc([N+](=O)[O-])ccc2C)S(C)(=O)=O)cc1	114
CN(C)S(=O)(=O)c1ccc(NC(=O)c2cc3ccccc3o2)cc1	-110*
NC(=O)[C@@H]1CCCN1C(=O)c1ccc2oc(CCc3ccccc3)nc2c1	-63*
NNCCc1ccccc1	-133*
Nc1c(C(=O)Nc2ccc3c(c2)OCCO3)nnn1CCc1ccccc1	-126*
CSc1ccccc1-c1nnc(-c2ccc(C)cc2)o1	-106*
c1ccc(NC2=Nc3ccccc3CC2)cc1	-179*
CCC1CCCCN1CCCNC(=O)c1ccc2nc(N3CCCCC3)sc2c1 (stereo not drawn)	-280*
Cc1ccc(NC(=O)/C(Cl)=C/c2ccccc2)cc1C	-156*
CCc1ccc(S(=O)(=O)/N=C2\C=C(Nc3ccc(O)cc3)C(=O)c3ccccc32)cc1	101
CCCCCCCCC/C(=N\O)c1ccccn1	-75*
Cc1ccc(C(=O)O/N=C(\N)c2ccc(Br)cc2)cc1C	-136*
Cn1ncc([N+](=O)[O-])c1C(=O)Nc1ccc(C2CCCCC2)cc1	-136*
Cc1ccc(NC(=O)C(C)SCc2ccccc2)cc1 (stereo not drawn)	-87*
O=C(Cc1ccccc1)Nc1ccc2c(c1)CCC2	-105*
COc1ccc(C2=NN(C(C#N)c3ccc(OC)cc3)C(c3ccccc3)C2)cc1 (stereo not drawn)	-250*
COc1ccc(OC)c(Cc2nnc(CCC(=O)N3CCCCCC3)o2)c1	-74*
O=C(NCCOc1ccccc1)c1ccccc1Cl	-75*
O=C(COC(=O)C1CC1)Nc1ccc(N=Nc2ccccc2)cc1	-119*
SMILES	aSyn UTR act
Cc1ccc(C(=O)N/N=C/c2ccc(-c3cccc(C(F)(F)F)c3)o2)cn1	65
O=C(NCCc1ccccc1)c1ccc(Cl)nc1	-169*
COc1ccc(/C=C/C(=O)c2ccc([N+](=O)[O-])o2)cc1	-62*
COc1ccc(NC(=S)Nc2ccc3nsnc3c2)cc1	-207*
Cc1ccc(NC(=O)CN2CCCCCC2)cc1[N+](=O)[O-]	-90*
CSc1ccc(/C=C/c2cc(=O)c3ccccc3[nH]2)cc1	-69*
Cn1c(CO)cnc1SCC(=O)c1ccc(F)cc1	-65*
CCOC(=O)c1c(C)[nH]c(N=Nc2ccccc2C)c1C	-213*
CSc1ccccc1C(=O)NCCSc1ccccc1	-66*
O=C/C(=C\Nc1ccccn1)c1nc2ccccc2o1	-107*
COc1ccc(Nc2ccc3c(c2)=NC2(CCCCC2)[N+]=3[O-])cc1	-87*
O=C(/C=C/c1cnc2ccccc2n1)NC12CC3CC(CC(C3)C1)C2	-140*
COc1ccc(-c2noc(-c3cccc(Cl)c3)n2)cc1OC	-184*
Clc1ccccc1-c1ncc2ccccn12	-98*
COc1ccccc1C(=O)NNC(=O)c1cccc(Br)c1	-115*
CC(C)(C)CC(=O)Nc1nnc(-c2cccs2)s1	-213*
O=C(Nc1nnc(Cc2ccccc2)s1)c1ccccc1	-160*
O=C(Nc1cc(Cl)cc(Cl)c1)c1cnn2cccnc12	-97*
